Screens as filed in PubChem BioAssay.
hgDAF12 agonist: H. glycines DAF-12 receptor agonists, primary screen, cell-based, luminescence, HEK293, GAL4 fusion, UAS-luciferase. 370,000 tested, 1.8% active. activation, % at 6.8 µM. Nuclear hormone receptor DAF-12 (Heterodera glycines), GAL4 fusion. HEK293 GAL4-hgDAF12 UAS-luciferase reporter, agonist luminescence; normalized to butyrate control;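 active = activation above a cutoff set at the mean of all screened compounds plus 3 SD, cut at about 10% in these data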;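 note: 0% = DMSO wells and 100% = sodium butyrate wells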
DAX1 inh-1: DAX1 (NR0B1) inhibitors on StAR promoter, primary screen, cell-based, luminescence, SF-1 (NR5A1), full-length DAX-1. HEK293T StAR-luciferase reporter, SF-1/DAX-1 repression relief. inhibition, % at 6.8 µM. 370,000 tested, 1.1% active. AID 652010, 2013;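 active = inhibition above the mean over all tested compounds plus 3 SD, cut at about 3.6% in these data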;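 note: 0% = DAX-1 cells with DMSO and 100% = cells lacking DAX-1 with DMSO; higher inhibition means more luminescence from relief of DAX-1 repression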
ssDAF-12 act: S. stercoralis DAF-12 nuclear receptor activators, primary screen, cell-based, luminescence, HEK293, GRIP1 co-expression, lit1-tk-luc | Nuclear hormone receptor DAF-12 (Strongyloides stercoralis) | HEK293 ssDAF-12/GRIP1 lit1-tk-luc reporter; % of 3 µM dafachronic acid response | activation, % at 6.8 µM | 370,000 tested, 1% active | AID 652126, 2013;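 active = activation above the mean over all tested compounds plus 3 SD, cut at about 0.9% in these data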;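 note: 0% = DMSO-only wells and 100% = 3 µM delta7-dafachronic acid wells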
hcDAF12 agonist: H. contortus DAF-12 nuclear receptor activators, primary screen, cell-based, luminescence, HEK293, lit1-tk-luc reporter | activation, % at 6.8 µM | HEK293 hcDAF-12 lit1-tk-luc reporter; 0% DMSO, 100% Δ7-dafachronic acid | 370,000 tested, 1.4% active;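 active = activation above the mean of all tested compounds plus 3 SD, cut at about 5.5% in these data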;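 note: 100% = response to 3 µM Δ7-dafachronic acid high control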
DAX1 inh-2: DAX1 (NR0B1) inhibitors, primary screen, cell-based, HEK293, Gal4-DAX1, luciferase luminescence; inhibition, % at 6.75 µM; 340,000 tested, 0.99% active; Nuclear receptor subfamily 0 group B member 1 (Homo sapiens), P51843; HEK293 Gal4-DAX1 luciferase reporter;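 active = inhibition above the mean over all tested compounds plus 3 SD, cut at about 4.2% in these data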;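 note: 0% = DAX1-transfected cells with DMSO and 100% = empty-vector control cells with DMSO; inhibition shows as a rise in luminescence from relieved DAX1 repression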
Target sequence (P51843 207-470 limits assumed): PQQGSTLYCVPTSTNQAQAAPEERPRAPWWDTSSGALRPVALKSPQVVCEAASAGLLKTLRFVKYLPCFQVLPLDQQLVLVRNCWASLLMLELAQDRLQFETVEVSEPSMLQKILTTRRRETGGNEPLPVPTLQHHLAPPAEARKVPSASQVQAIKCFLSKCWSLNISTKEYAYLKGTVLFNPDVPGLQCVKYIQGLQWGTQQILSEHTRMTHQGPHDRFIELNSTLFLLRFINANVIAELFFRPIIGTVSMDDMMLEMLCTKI
* hit, by the source's call. A selection: hits, their analogues and other compounds. The true share with any hit is near 4.1%.

O=C(COc1ccccc1Cl)c1ccc2c(c1)CCCC2 was read as hgDAF12 agonist 12*, DAX1 inh-1 1, ssDAF-12 act 0, hcDAF12 agonist 3 and DAX1 inh-2 1.
Screening C=C(C)c1cccc(C(C)(C)NC(=O)Nc2nncs2)c1 returned hgDAF12 agonist -2, DAX1 inh-1 0, ssDAF-12 act -1, hcDAF12 agonist -2 and DAX1 inh-2 4.8*.
CCN(CCc1ccccc1)c1ccc2c(c1)C1CC2CCN1C(=O)OCc1ccccc1 (centres undefined) was read as hgDAF12 agonist 1, DAX1 inh-1 1, ssDAF-12 act 1.6*, hcDAF12 agonist 0 and DAX1 inh-2 -1.
`CC(C)(C)C(=O)Nc1nc2c(s1)CN(Cc1ccccc1)CC2` gave hgDAF12 agonist 11*, DAX1 inh-1 2, ssDAF-12 act 0, hcDAF12 agonist 2 and DAX1 inh-2 0.
`C[C@H]1COc2cccc(NCCO)c2S(=O)(=O)N1` gave hgDAF12 agonist 1, DAX1 inh-1 1, ssDAF-12 act -1 and hcDAF12 agonist 1.
`CCC1CCCCN1C(=O)n1ncc(C(O)(c2ccccc2)c2ccccc2)n1` (centres undefined) gave hgDAF12 agonist -9, ssDAF-12 act -2 and hcDAF12 agonist -4.
For Nc1ccn([C@@H]2O[C@H](C(=O)NCC(=O)N3CCOCC3)[C@@H](O)[C@H]2O)c(=O)n1 the results were hgDAF12 agonist -2, DAX1 inh-1 -1, ssDAF-12 act -1 and hcDAF12 agonist 0.
CCn1c(C(C)NC(C)=O)nc2ccccc21 (centres undefined) was read as hgDAF12 agonist 12*, DAX1 inh-1 3, ssDAF-12 act 0, hcDAF12 agonist 4 and DAX1 inh-2 0.
Screening CCS(=O)(=O)N(C)C[C@@H]1OCc2ccccc2-c2c(n(C)c3ccccc23)C(=O)N([C@H](C)CO)C[C@@H]1C returned hgDAF12 agonist -3, DAX1 inh-1 -1, ssDAF-12 act -1 and hcDAF12 agonist -2.
`COc1ccc(CCN2CC(C(=O)OCC(=O)NC(C)c3cccc(Cl)c3)CC2=O)cc1OC` (centres undefined) gave hgDAF12 agonist 0, DAX1 inh-1 -1, ssDAF-12 act -1, hcDAF12 agonist -1 and DAX1 inh-2 0.
O=C(Nc1ccccc1C(F)(F)F)c1cc2ccccc2o1 was read as hgDAF12 agonist 13*, DAX1 inh-1 3, ssDAF-12 act 0, hcDAF12 agonist 4 and DAX1 inh-2 5.2*.
For O=C1N/C(=C/c2ccsc2)C(=O)N1c1ccccc1 the results were hgDAF12 agonist 12*, DAX1 inh-1 0, ssDAF-12 act -1, hcDAF12 agonist 0 and DAX1 inh-2 3.
`COCc1cc(OC)nc(-c2csc(C)n2)n1` gave hgDAF12 agonist 1, DAX1 inh-1 1, ssDAF-12 act -2, hcDAF12 agonist -1 and DAX1 inh-2 6.4*.
For Oc1ccc(Cl)cc1C1=NNC(c2cccs2)C1 (centres undefined) the results were hgDAF12 agonist 14*, DAX1 inh-1 1, ssDAF-12 act 0, hcDAF12 agonist 5.7* and DAX1 inh-2 4.
Screening COc1ccc2oc(C(=O)N3CCCc4ccccc43)c(C)c2c1 returned hgDAF12 agonist 7, DAX1 inh-1 4.3*, ssDAF-12 act 0, hcDAF12 agonist 4 and DAX1 inh-2 1.
`COc1cc2c(c(OC)c1OC)C(c1ccc(C)cc1)CC(=O)O2` (centres undefined) gave hgDAF12 agonist -5, DAX1 inh-1 -1, ssDAF-12 act 0, hcDAF12 agonist 0 and DAX1 inh-2 -1.
Screening Cc1ccc(NC2Sc3ccccc3NC2=O)cc1 (centres undefined) returned hgDAF12 agonist 15*, DAX1 inh-1 4, ssDAF-12 act 1.0*, hcDAF12 agonist 5 and DAX1 inh-2 1.
Screening Cc1ccc(OCc2cc(C(=O)N3CCN(C4CCCC4)CC3)no2)cc1C returned hgDAF12 agonist 4, DAX1 inh-1 0, ssDAF-12 act -1, hcDAF12 agonist -1 and DAX1 inh-2 2.
`COc1cc(CNc2ncnc3c2ncn3[C@H]2CN(Cc3ccco3)C[C@@H](CO)O2)cc(OC)c1OC` gave hgDAF12 agonist 2, DAX1 inh-1 2, ssDAF-12 act -1 and hcDAF12 agonist -1.
For O=C(NCC(=O)N1CCN(C(=O)c2ccco2)CC1)c1ccccc1 the results were hgDAF12 agonist 0, DAX1 inh-1 2, ssDAF-12 act 1.0*, hcDAF12 agonist -1 and DAX1 inh-2 0.
`CON(C)S(=O)(=O)c1cccc(C(=O)N(CC(=O)Nc2ccccc2C(F)(F)F)Cc2ccco2)c1` gave hgDAF12 agonist -4, DAX1 inh-1 0, ssDAF-12 act -2, hcDAF12 agonist 2 and DAX1 inh-2 -1.
Screening COC(=O)c1sc(=S)n(-c2cc(F)ccc2F)c1N returned hgDAF12 agonist 1, DAX1 inh-1 0, ssDAF-12 act 0, hcDAF12 agonist -1 and DAX1 inh-2 4.9*.
O=C(COC(=O)c1cc(Br)ccc1O)Nc1ccc2c(c1)OCO2 was read as hgDAF12 agonist 1, DAX1 inh-1 -1, ssDAF-12 act -1, hcDAF12 agonist 0 and DAX1 inh-2 0.
`CCn1c(N2CCN(C(c3ccccc3)c3ccccc3)CC2)nc2c1c(=O)[nH]c(=O)n2C` gave hgDAF12 agonist -1, DAX1 inh-1 0, ssDAF-12 act -1, hcDAF12 agonist 0 and DAX1 inh-2 -1.
For Cc1sc2ccccc2c1CNC[C@H]1O[C@@H](n2cnc(C(N)=O)n2)[C@H](O)[C@@H]1O the results were hgDAF12 agonist -3, DAX1 inh-1 1, ssDAF-12 act 1.0*, hcDAF12 agonist -1 and DAX1 inh-2 1.
`C[C@H](O)[C@@H]1C(=O)N2CCc3c([nH]c4c(-c5ccccc5)cccc34)[C@@H]2C[C@@H]1N(C)C(=O)OCc1ccccc1` gave hgDAF12 agonist 0, DAX1 inh-1 0, ssDAF-12 act -1 and hcDAF12 agonist 1.
Screening CCC(=O)N(C)C[C@@H]1[C@H](c2ccc(C3=CCCCC3)cc2)[C@H](CO)N1C(=O)CC returned hgDAF12 agonist -1, DAX1 inh-1 0, ssDAF-12 act -1 and hcDAF12 agonist -2.
`COC(=O)[C@]12C[C@H](CC(=O)N3CCN(C(=O)C4CC4)CC3)C(=O)N(Cc3ccccc3)C1=C[C@H](C(C)C)O[C@@H]2C1CC1` gave hgDAF12 agonist -2, DAX1 inh-1 2, ssDAF-12 act -1 and hcDAF12 agonist 0.
`O=C(NCCNC1CCC(c2ccccc2)CC1)c1cccs1` (centres undefined) gave hgDAF12 agonist 2, DAX1 inh-1 0, ssDAF-12 act -2, hcDAF12 agonist -1 and DAX1 inh-2 0.
